# VACV mCherry inh – vaccinia inhibition (mCherry reporter). AID 720579. actives 0.63% (n = 310,000). Potency, µM (titrated, usually from 36.5 µM), most hits filed as inhibitors. Vaccinia virus mCherry reporter infection, fluorescence; calls by dose curve; tested in A549 cells; further: nearly all actives have a fitted effect of over 35% in size
# MARV entry inh – Marburg virus entry inhibition. Marburg virus pseudotyped entry inhibition, cell reporter. Potency, µM (doses to about 37.8 µM), actives largely listed as inhibitors. actives 1.8% (n = 300,000). AID 540276; calls by dose curve; tested in HEK293 cells
# FMDV inh – foot and mouth disease virus antiviral activity | FMDV antiviral cell-based qHTS | Potency, µM (highest dose often 57.9 µM), usual class: inhibitors | actives 1.2% (n = 410,000) | AID 1159524; calls by dose curve; tested in HEK293T cells; further: read-out not given here; nearly all actives have a fitted effect of over 45% in size
# HCMV antiviral – blocks human cytomegalovirus replication; HFF cells, HCMV-luciferase reporter, 72 h; hits give low values; actives 4.5% (n = 410,000); activity change, negative = inhibition, % at 57.5 µM; AID 1259415; in the data active means activity change below about -60%; inconclusive means no clear call, values can overlap the other calls; inactive means above about -39%
#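 Two-dose cell screen: HFF monolayers treated with compounds and infected with luciferase-expressing HCMV at 1 PFU/cell, 72 h at 37C, then lysed for luciferase measurement.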
# LASV entry inh – inhibitors of Lassa virus binding or cell entry | actives 1.2% (n = 300,000) | AID 540256 | Potency, µM (doses to about 37.9 µM), actives largely listed as inhibitors | Lassa virus pseudotype entry inhibition, cell reporter; calls by dose curve; tested in HEK293 cells; further: nearly all actives have a fitted effect of over 50% in size
# Vaccinia Venus – vaccinia inhibition (Venus reporter). Potency, µM (highest dose often 36.5 µM), hits mostly inhibitors. Vaccinia virus Venus reporter expression, fluorescence. AID 720580. actives 0.46% (n = 330,000); calls by dose curve; tested in A549 cells; further: nearly all actives have a fitted effect of over 30% in size
# A number is an active result; . = inactive; ? = inconclusive; / = no result shown. A selection: hits, their analogues and other compounds. The true share with any hit is near 6.5%.
SMILES,VACV mCherry inh,MARV entry inh,FMDV inh,HCMV antiviral,LASV entry inh,Vaccinia Venus
Cc1cc2oc(=O)c(CC(=O)NCCCO)c(C)c2c2occ(C(C)(C)C)c12,/,/,.,?,/,/
COCCOC(=O)C1=C(C)NC(C)=C(C(=O)OC(C)C)[C@@H]1c1cccc([N+](=O)[O-])c1,/,?,.,/,/,/
COc1cc(NC(=O)c2ccc(C(C)(C)C)cc2)c(OC)cc1NC(=O)CN1CCCCC1,.,?,?,?,10µM,.
C=CCN=C1NC(c2ccccc2)C(C(=O)OC)=C(C)N1C (stereo not given),/,/,/,.,/,/
Clc1ccc(Nc2nnc(Cc3ccncc3)c3ccccc23)cc1,/,/,/,.,/,/
Cc1ccc(S(=O)(=O)/N=C2\C=C(NS(=O)(=O)c3ccccc3)C(=O)c3ccccc32)c(C)c1,?,.,.,-90.6,.,.
Cc1cccc(C(=O)NCc2nc(-c3cccc(NC(=O)C4CCCN(C)C4)c3)oc2C)n1 (stereo not given),.,/,.,/,/,.
CC1CC(C)CN(C(=O)CSC2=Nc3ccccc3C3=NC(Cc4c[nH]c5ccccc45)C(=O)N23)C1 (stereo not given),/,?,.,/,2.6µM,/
COc1ccc(Cl)cc1-c1cc(C(=O)Nc2ccc(C)c(NS(C)(=O)=O)c2)[nH]n1,.,/,32µM,?,/,.
CC1(C(=O)NCCc2ccccc2)Cc2c(-c3cccc(C(F)(F)F)c3)ccnc2O1 (stereo not given),?,/,.,-62,/,.
CC1(C(=O)NS(=O)(=O)Cc2ccccc2)CCN1C(=O)Cc1ccccc1Cl (stereo not given),.,/,.,-62.3,/,.
O=C(c1cccnc1)C1CCCN(Cc2ccc3c(c2)CN(C(=O)c2cccc(Cl)c2)CCO3)C1 (stereo not given),.,/,.,/,/,.
COc1ccc(CCNC(=O)c2cc(Sc3cccc(Cl)c3)nc3ccccc23)cc1OC,.,/,?,-84,?,.
CC(=O)N1c2ccc(S(=O)(=O)N3CCC(C(=O)N4CCN(c5ccc(Cl)cc5)CC4)CC3)cc2CC1C (stereo not given),/,/,?,-74.3,/,/
COc1ccc(CN2C(=O)C(n3c(C)ccc3C)c3cccc(F)c32)cc1 (stereo not given),/,/,/,.,/,/
CCCCSCCCNC(=O)CN1C(=O)COc2ccc(S(=O)(=O)N3CCCC3)cc21,.,.,.,.,.,.
CSc1n[nH]c(-c2cccs2)n1,/,/,/,.,/,/
CCC(=O)Nc1ccc(N2CCOCC2)c(S(=O)(=O)Nc2ccc(OC)cc2)c1,.,.,.,.,.,.
COc1ccc(CN2[C@@H](CC(=O)O)c3ccc(/C=C/C(=O)O)cc3S2(=O)=O)cc1,.,/,/,/,/,.
Cc1cc(-c2cc(F)cc3c2OC(CNC(=O)[C@@H]2CCC(=O)N2)C3)ccc1F (stereo not given in full),.,/,.,/,/,.
COc1ccc(OC)c(C(=O)/C=C/c2ccccc2C(F)(F)F)c1,/,?,20µM,-104,?,/
COc1cccc(CNC(=O)CN2C(=O)N(c3c(C)cccc3C)S(=O)(=O)c3ccccc32)c1OC,.,/,?,.,?,.
O=C1CC(c2nc3ccccc3[nH]2)CN1c1cccc(C(F)(F)F)c1 (stereo not given),.,.,?,-96.4,?,.
O=C(NC1CCCC1)c1nc2ccccc2nc1-c1ccc(F)c(F)c1,/,/,/,.,/,/
O=c1/c(=C/c2ccc([N+](=O)[O-])cc2)sc2n1CCCN=2,/,.,.,-91,.,.
SMILES,VACV mCherry inh,MARV entry inh,FMDV inh,HCMV antiviral,LASV entry inh,Vaccinia Venus
COc1ccc(S(=O)(=O)NCc2ccncc2)cc1NC(=O)c1ccccc1F,/,/,.,-88.5,/,/
CC1CCCN(c2ncnc3c2cnn3-c2ccc(Cl)cc2)C1 (stereo not given),.,/,25µM,-98,/,.
O=C(NC(=S)Nc1ccccc1N1CCCC1)c1ccco1,.,.,.,.,.,.
CCNC(=S)Nc1ccc(Cl)cc1Cl,.,.,.,-65,?,.
CCN(CC)c1ccc(-c2nnc(SCC(=O)N(CCOC)c3c(N)n(CC(C)C)c(=O)[nH]c3=O)o2)cc1,8.91µM,?,.,.,.,?
COc1ccc(NC(=O)/C(Cl)=C(/Cl)S(=O)(=O)Cc2ccccc2)cn1,/,?,20µM,-105,22µM,22µM
Cc1ccc(NC(=O)CSc2nc(-c3ccc(C(C)(C)C)cc3)nc3cc(=O)[nH]n23)cc1C,.,/,.,.,.,.
CC1CN=C(c2ccc(Cl)cc2)c2c3ccccc3[n+]([O-])n21 (stereo not given),/,/,/,.,/,/
C=C1C(=O)[C@]23C[C@H]1CCC2[C@]1(C)CCC[C@@](C)(C(=O)O)C1C[C@@H]3O (stereo not given in full),6.3µM,/,25µM,-102,/,3.5µM
CC(C)CCC(O)(c1ccccc1)C(CN1CCOCC1)c1ccccc1 (stereo not given),.,?,?,-67,.,.
O=C(CNC(=O)C(c1ccccc1)c1ccccc1)OCC(=O)c1ccc2ccccc2c1,.,/,/,/,/,.
Cc1ccc(S(=O)(=O)N2CCN(C(C(=O)Nc3ccc(F)cc3)c3ccccc3)CC2)cc1 (stereo not given),.,?,.,.,6.3µM,.
Cc1ccc(CN2CCN(Cc3c(C)nn(C(C)C)c3C)CC2CCO)o1 (stereo not given),/,/,.,-99,/,/
O=C1NCCOC(=O)[C@@H](Cc2ccc(F)cc2)CC/C=C/C[C@@H]1CC(=O)N(CCO)Cc1ccccc1,.,/,.,-63.2,/,.
C=C1[C@@H](O)[C@H](Cc2ccccc2)N(Cc2ccccc2Br)S1(=O)=O,10µM,/,18µM,.,/,10µM
CCOC(=O)c1cccnc1SCC(=O)Nc1ccc(C)cc1C,.,/,.,.,.,.
COC(=O)C(C(=O)OC)C(C(C)C)C(C(=O)OC)C(=O)OC,.,.,.,.,.,.
COC(=O)CSC1=C(C#N)C(c2ccc3c(c2)OCO3)C2=C(CCCC2=O)N1 (stereo not given),/,.,.,/,.,.
CN(Cc1cccc(C(F)(F)F)c1)C(=O)C1CCC(=O)N(CC2CCCCC2)C1 (stereo not given),/,/,.,.,/,/
CC(C)NC(=S)N/N=C1\CCCCc2ccccc21,/,/,.,?,/,/
CCOC(=O)c1ccc(NC(=O)c2cc3sccc3n2Cc2ccc(Cl)cc2)cc1,.,?,.,.,.,.
C#CCOCCOCCOCCNc1nc(N2CCN(C(=O)CCCCCCCCCCNC(=O)[C@@H](CCC(=O)O)n3cc(CCCCCN)nn3)CC2)nc(N2CCN(C(=O)CCCCCCCCCCNC(=O)[C@H]([C@@H](C)CC)n3cc(CCCCCN)nn3)CC2)n1,.,/,.,/,/,?
Cc1ccccc1N1CCN(c2ncnc3scc(-c4cccs4)c23)CC1,/,23µM,?,-67,.,/
COc1ccc(C(=O)Nc2nc3c(s2)CCc2cc(OC)ccc2-3)cc1,.,?,?,.,.,.
CCc1nnc(NC(=O)CSc2nnc(-c3ccccc3O)n2CC)s1,/,.,.,.,.,/
Cc1ccc2oc(C(=O)Nc3nnc(C)s3)c(C)c2c1,.,.,.,.,?,.
C[C@]12CCC(=O)C=C1C=CC1C2CC[C@]2(C)C(=O)CCC12 (stereo not given in full),.,.,.,-70,?,.
CCOC(=O)c1csc(NC(=O)c2ccc(OCC)cc2)n1,?,?,?,-61,?,.
COc1ccc(C(=O)Oc2c(CN3CCOCC3)cc(Cl)c3cccnc23)cc1,/,?,.,-75,.,?
COc1ccc(NS(=O)(=O)c2cc(NC(=O)c3ccccc3F)ccc2N2CCCC2)cc1,?,?,.,?,?,.

# Screens: PubChem BioAssay, National Center for Advancing Translational Sciences (NCATS)
